Structures are written as SMILES. Unmarked numbers belong to inactive results. The source made the active and inactive calls. The call rests on the fitted dose curve; in most records, active means well fitted curve in the direction sought with a large enough effect in the repeat runs; inconclusive means weak or mixed curves; inactive means flat fitted curve, though single readings scatter.
On the % scale 0 is the no-effect control and ±100 the full control effect; potency means the concentration at half of the fitted maximal effect; tags describe the fitted curve by direction and shape or compound fluorescence and quenching.

This assay in a line: qHTS assay to test for compound auto fluorescence at 590 nm (red) in HEK293 cells (AID 720679). The note with it: red autofluorescence 540/590 nm; series mostly up to 46 µM; fluorescence, % of fluorescent control: at the top concentration. The procedure, abridged: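 HEK293 cells (2,000/well, 10% dialyzed FBS) attached 4-5 hr, then dosed with compound or DMSO and incubated overnight at 37C, 5% CO2. Red fluorescence read at 540/590 nm, Rose Bengal sodium as reference fluorophore.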
`CCC(=O)O[C@@H]1CC(=O)O[C@H](C)C/C=C/C=C/[C@H](O)[C@H](C)C[C@H](CC=O)[C@H](O[C@@H]2O[C@H](C)[C@@H](O[C@H]3C[C@@](C)(O)[C@@H](OC(=O)CC)[C@H](C)O3)[C@H](N(C)C)[C@H]2O)[C@H]1OC`: the “fluorescence, % of fluorescent control” value was -1.36% [at 18.6 µM]. Same read-out and setting: then `CCCCC(=O)OCC(=O)[C@]1(O)Cc2c(O)c3c(c(O)c2[C@@H](O[C@H]2C[C@H](NC(=O)C(F)(F)F)[C@H](O)[C@H](C)O2)C1)C(=O)c1c(OC)cccc1C3=O`, with 4.45%.

With `[O]=[Bi][O][Bi]=[O]`, the “fluorescence, % of fluorescent control” value is -0.666%. The same measure, in the same setting: then `CC[C@@]1(O)C[C@H](O[C@H]2C[C@H](N(C)C)[C@H](O[C@H]3C[C@H](O)[C@H](O[C@H]4CCC(=O)[C@H](C)O4)[C@H](C)O3)[C@H](C)O2)c2c(cc3c(c2O)C(=O)c2c(O)cccc2C3=O)[C@H]1C(=O)OC`, with 1.79%; and `CC(C)N=c1cc2n(-c3ccc(Cl)cc3)c3ccccc3nc-2cc1Nc1ccc(Cl)cc1`, with 0.0261% [at 18.6 µM]. As for `CC(=C\c1ccccc1)/C=C1/SC(=S)N(CC(=O)O)C1=O`, the “fluorescence, % of fluorescent control” value is 0.122%. The same measure, in the same setting: then `CO[C@H]1C[C@H](O[C@@H]2/C(C)=C/C[C@@H]3C[C@@H](C[C@]4(CC[C@H](C)[C@@H](C5CCCCC5)O4)O3)OC(=O)[C@@H]3C=C(C)/C(=N/O)[C@H]4OC/C(=C\C=C\[C@@H]2C)[C@]43O)O[C@@H](C)[C@@H]1O`, with 0.484%; and `CC(C)(C)c1ccc(CN2CCN(C(c3ccccc3)c3ccc(Cl)cc3)CC2)cc1` (stereo not drawn), with 0.0114%; and `CCCCCCCCCCCCCC[n+]1ccc(C)cc1`, with 0.0232%. For `Cc1cc(Nc2ccccc2C(=O)O)ccc1Cl`, the “fluorescence, % of fluorescent control” value is 0.009%. As for `CN1CCN(CCC=C2c3ccccc3Sc3ccc(S(=O)(=O)N(C)C)cc32)CC1`, the “fluorescence, % of fluorescent control” value was 0.0757%. Consider `CCC(=O)c1ccc2c(c1)N(CCCN1CCN(CCO)CC1)c1ccccc1S2`, for which the “fluorescence, % of fluorescent control” value is -0.837%. On the same count and under the same terms, the value for `CC1CCCC1` was 0.161% [at 91.3 µM]. With `O=C(O)c1c(Cl)c(Cl)c(Cl)c(Cl)c1-c1c2cc(I)c(=O)c(I)c-2oc2c(I)c(O)c(I)cc12`, the Potency was 11.2 µM [fluorescent] (active). For the molecule `C=C1C(=O)O[C@H]2[C@H]1CC/C(C)=C\CC[C@@]1(C)O[C@@H]21`, the “fluorescence, % of fluorescent control” value was 0.515%. Still for that read-out and setting: the value for `C#C[C@]1(O)CC[C@H]2[C@@H]3CCC4=C/C(=N/O)CC[C@@H]4[C@H]3CC[C@@]21CC` was -0.107%; that for `Cc1cccc(C)c1Nc1ncccc1C(=O)O` was -0.231%; that for `C=Cc1c(C)c2cc3nc(cc4[nH]c(cc5nc(cc1[nH]2)C(C)=C5CCC(=O)OC)c(CCC(=O)O)c4C)[C@@]1(C)C3=CC=C(C(=O)OC)[C@H]1C(=O)OC` was -0.0187%. On the same count and under the same terms, the value for `O=C1CSC2(CCN(CCCN3c4ccccc4Sc4ccc(Cl)cc43)CC2)N1` was -0.249%. With `Cc1ccccc1`, the Potency entry is “inactive”. In the case of `CC(C)[C@@H](C)/C=C/[C@@H](C)[C@H]1CC[C@H]2/C(=C/C=C3\C[C@@H](O)CC[C@@H]3C)CCC[C@]12C`, the “fluorescence, % of fluorescent control” value was 0.0549%. Same read-out and setting: then `CCCCC(C)(O)C/C=C/[C@H]1[C@H](O)CC(=O)[C@@H]1CCCCCCC(=O)OC` (stereo partly drawn), with 0.0099%; and `CC(=O)Nc1ccc(NC(=S)NC(=O)c2ccc(C(C)(C)C)cc2)cc1`, with 0.0713%. In the case of `CC1(C)S[C@@H]2[C@H](NC(=O)C3(N)CCCCC3)C(=O)N2[C@H]1C(=O)O`, the “fluorescence, % of fluorescent control” value was 0.0133%. On the same count and under the same terms, then `CCCCCCCC(=O)CC[C@@H]1[C@@H](C/C=C\CCCC(=O)OC(C)C)[C@@H](O)C[C@H]1O`, with -0.2%; and `COc1ccc(C[C@H](C)NC[C@@H](O)c2ccc(O)c(NC=O)c2)cc1`, with -0.0537%. Still for that read-out and setting: then `C#C[C@]1(O)CC[C@H]2[C@@H]3CCC4=C(CCC(=O)C4)[C@H]3CC[C@@]21C`, with -0.0757% [at 18.6 µM]; and `CO[C@@H]1[C@@H](O[C@@H]2O[C@H](C)[C@@H](O[C@H]3C[C@@](C)(O)[C@@H](OC(=O)CC(C)C)[C@H](C)O3)[C@H](N(C)C)[C@H]2O)[C@@H](CC=O)C[C@@H](C)C(=O)/C=C/C2OC2C[C@@H](C)OC(=O)C[C@H]1OC(C)=O` (stereo partly drawn), with -0.26%; and `CCN(CC)CCOc1ccc(-c2nc3cc(Cl)ccc3s2)cc1`, with 0.0477%. With `OCC(O)CO`, the Potency entry was “inactive”. On to `Cc1cc2nc3c(=O)[nH]c(=O)nc-3n(C[C@H](O)[C@H](O)[C@H](O)COP(=O)(O)OP(=O)(O)OC[C@H]3O[C@@H](n4cnc5c(N)ncnc54)[C@H](O)[C@@H]3O)c2cc1C`, for which the “fluorescence, % of fluorescent control” value is -0.0227%. As to `CNC(C)[C@@H]1CC[C@@H](N)[C@@H](O[C@H]2[C@H](O)[C@@H](O[C@H]3OC[C@](C)(O)[C@H](NC)[C@H]3O)[C@H](N)C[C@@H]2N)O1` (stereo partly drawn), the “fluorescence, % of fluorescent control” value is 0.0353% [at 18.6 µM].

In the case of `NC(=O)OC[C@@H]1[C@H](NC(=O)/C(=N\OCC(=O)O)c2csc(N)n2)C(=O)N1S(=O)(=O)O`, the “fluorescence, % of fluorescent control” value is -0.776%.

The values are drawn from PubChem BioAssay (Tox21).
